According to PubChem BioAssay:
For part of these data: Results with a measured potency or affinity are listed apart. Calls of active or inactive are those of the source. No rule for the calls is given here.

These compounds were tested against Plasmodium falciparum protein kinase 6 (PK6, PF3D7_1337100) (UniProt Q8IDW1) (assay: PfPK6 kinase inhibitors, biochemical, TCAMS library (AID 1159586)). Details: recombinant PfPK6, Kinase-Glo ATP depletion luminescence.
Chain of Plasmodium falciparum protein kinase 6 (PK6, PF3D7_1337100) (Q8IDW1 1-305): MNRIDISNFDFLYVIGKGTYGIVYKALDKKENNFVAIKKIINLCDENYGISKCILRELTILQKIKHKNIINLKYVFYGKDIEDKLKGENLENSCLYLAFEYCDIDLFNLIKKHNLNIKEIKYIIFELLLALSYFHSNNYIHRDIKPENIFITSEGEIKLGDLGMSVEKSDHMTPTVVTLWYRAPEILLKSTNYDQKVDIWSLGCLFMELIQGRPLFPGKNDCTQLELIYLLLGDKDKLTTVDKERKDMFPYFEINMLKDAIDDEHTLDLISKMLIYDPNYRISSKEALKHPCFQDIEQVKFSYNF

outcome, inactive:
CN(C)CCCOc1cc(NC(=O)Nc2ccc(-c3ccncc3)c3ccccc23)ccc1I
CC[C@H](C)CNC(=O)c1cncc(-c2ccc(CNCC3CNCCCO3)cc2)c1 (some centres undefined)
Cc1cnc(C(=O)Nc2cccc(-c3cccc(-c4nc5ccc(F)cc5[nH]4)c3)c2)cn1
O=C(NCc1cc2c(cc1Cl)OCO2)c1ccc(CNC2CCN(Cc3ccccc3)CC2)cc1
CCN1CCN(Cc2c(O)ccc3c(=O)c(Oc4cc(C)cc(C)c4)c(C(F)(F)F)oc23)CC1
O=S(=O)(c1ccc(OCc2ccc(Cl)cc2)cc1)c1cc2c(cc1OCc1ccccc1)CCN(CC1CC1)CC2
CC(C)CC(=O)Nc1cc(=O)[nH]c2nc(-c3ccccc3)nn12
COc1ccc(-c2ccc(NC(=O)c3ccc(F)cc3)cc2)cc1CN1CCCN(C)CC1
CC(C)(C)c1ccc(CNC(=O)c2ccc(-c3nc4ccc(C(C)(C)C)cc4[nH]3)cc2)cc1
COc1ccccc1C1CCN(C2CCC(NC(=O)/C=C/c3cccc(C(F)(F)F)c3)CC2)CC1 (centres undefined)
COC(=O)c1ccc(-c2ccc(C(=O)NCC3CCN(c4nc(N)c5cc(OC)c(OC)cc5n4)CC3)cc2)cc1
COc1nc2c(CCN3CC[C@H](NCc4ccc5c(c4)NC(=O)CO5)[C@H](O)C3)c(Cl)cnc2cc1F
CCCCCC1c2[nH]c3ccccc3c2CCN1C(=O)OCc1ccccc1 (centres undefined)
CCC[C@@H]([C@@H](CC1CCCCC1)C(=O)N[C@H](C(=O)Nc1nccs1)C(C)(C)SCCNC(=O)OCc1ccccn1)N(O)C=O
N=c1c(C(=O)NCc2ccccc2)cc2c(=O)n3ccccc3nc2n1CCc1ccccc1
CN(CCCCCN1CCC(NC(=O)Nc2ccc(Oc3ccccc3)cc2)C1)C(=O)/C=C/c1ccc(Cl)c(Cl)c1 (centres undefined)
Cc1noc(C)c1-c1cccc(CNCc2ccc(-c3ccc(-c4nc5c(C)cccc5[nH]4)cc3)cc2)c1
CCN(CC)CCN(Cc1ccc(-c2ccc(C(F)(F)F)cc2)cc1)C(=O)Cn1cc(CCCc2cccc(F)c2F)c(=O)c2ccccc21
COC(=O)c1c(NC(=O)c2cccc(C(F)(F)F)c2)sc2c1CCN(Cc1ccccc1)C2
O=C(Nc1cccc(-c2ccc(-c3nc4ccc(C(F)(F)F)cc4[nH]3)s2)c1)c1ccncc1
CN(C)CCCOc1ccc(CCNCc2cccc(Oc3ccc(Cl)cc3)c2)cc1
COc1cc2ccccc2cc1CNCCCCCCNCc1cc2ccccc2cc1OC
COc1ccc(C(=O)CCC(=O)N(Cc2ccc(-c3ccc(CNCCc4ccc(S(C)(=O)=O)cc4)cn3)cc2)Cc2ccc3c(c2)OCO3)cc1F
CCN1CCCC1CN(Cc1ccc(-c2ccc(C(F)(F)F)cc2)cc1)C(=O)Cn1c(CCc2cccc(F)c2F)nc(=O)c2ccccc21 (centres undefined)
O=C(NCCCCCN1CCC(c2c[nH]c3ccccc23)CC1)c1ccc(Cl)c(Cl)c1
CCCCCCCn1c(=N)n(CC(O)c2ccc(Cl)c(Cl)c2)c2ccccc21 (centres undefined)
O=C(Nc1cccc(C(F)(F)F)c1)c1cccc2[nH]c(C(F)(F)F)nc12
Cc1cccc2[nH]c(-c3ccc(-c4ccc(NC(=O)c5cncn5C)cc4)s3)nc12
Nc1c(Cl)cc(C(O)CNCCCCCOCCc2ccc3ccccc3n2)cc1Cl (centres undefined)

Each compound was assayed against Protein kinase 7 (PK7), Plasmodium falciparum 3D7 (PF3D7_0213400) (UniProt Q7YTF7) (assay: inhibition of Plasmodium PK7 catalytic activity – biochemical, TCAMS antimalarial set, Kinase-Glo luminescence (AID 1159587)). Details: recombinant PfPK7, Kinase-Glo ATP depletion luminescence.
Chain of Protein kinase 7 (PK7), Plasmodium falciparum 3D7 (PF3D7_0213400) (Q7YTF7 1-343): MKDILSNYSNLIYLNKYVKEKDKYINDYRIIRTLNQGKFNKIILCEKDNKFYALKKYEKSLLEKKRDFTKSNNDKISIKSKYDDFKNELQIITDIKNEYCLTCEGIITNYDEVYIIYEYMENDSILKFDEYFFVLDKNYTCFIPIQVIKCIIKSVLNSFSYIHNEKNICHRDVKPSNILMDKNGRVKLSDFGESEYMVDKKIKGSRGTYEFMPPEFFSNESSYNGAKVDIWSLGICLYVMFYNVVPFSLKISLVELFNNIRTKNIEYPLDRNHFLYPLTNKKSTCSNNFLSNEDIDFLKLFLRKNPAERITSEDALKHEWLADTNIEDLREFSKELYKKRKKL

outcome, inactive:
COc1cc(OC)cc(C(=O)Nc2ccc(Nc3nc(C)cc(N(C)C)n3)cc2)c1
Cc1ccc(C=C2SC(=Nc3ccccc3)NC2=O)c(C)c1
CC(C)(C)c1nn(-c2ccccc2)c2[nH]c(=O)c(CNCc3ccc4c(c3)OCO4)cc12
Cc1[nH]nc2cc(Nc3nccc(Nc4ccc(Oc5ccccc5)cc4)n3)ccc12
Cc1cc(Nc2ccc(OCc3ccccc3Cl)cc2)c2cc(Cl)ccc2n1
O=C(NCCc1cccc(F)c1)c1cc(Br)cc(N2CCN(c3ccncc3)CC2)c1
COC(=O)/C=C/c1ccc(CCC(C)NCC(O)c2cccc(Cl)c2)cc1 (centres undefined)
O=[N+]([O-])c1ccc(C(O)CNCCc2ccccc2)cc1OCc1ccccc1 (centres undefined)
Cc1sc2nc(CSc3ccccc3)nc(N3CCN(CC(=O)NC4CC4)CC3)c2c1C
O=C(c1ccc(F)c2ccccc12)N1CCc2cc3nccc(N4CCN5CCC[C@H]5C4)c3cc21
Cc1[nH]c2ccccc2c1C(=O)C(C)Sc1n[nH]c(-c2ccccc2Br)n1 (centres undefined)
CN(C)CCCOc1cc(NC(=O)Nc2ccc(-c3ccncc3)c3ccccc23)ccc1I
CC[C@H](C)CNC(=O)c1cncc(-c2ccc(CNCC3CNCCCO3)cc2)c1 (some centres undefined)
Cc1cnc(C(=O)Nc2cccc(-c3cccc(-c4nc5ccc(F)cc5[nH]4)c3)c2)cn1
O=C(NCc1cc2c(cc1Cl)OCO2)c1ccc(CNC2CCN(Cc3ccccc3)CC2)cc1
CCN1CCN(Cc2c(O)ccc3c(=O)c(Oc4cc(C)cc(C)c4)c(C(F)(F)F)oc23)CC1
O=S(=O)(c1ccc(OCc2ccc(Cl)cc2)cc1)c1cc2c(cc1OCc1ccccc1)CCN(CC1CC1)CC2
CC(C)CC(=O)Nc1cc(=O)[nH]c2nc(-c3ccccc3)nn12
COc1ccc(-c2ccc(NC(=O)c3ccc(F)cc3)cc2)cc1CN1CCCN(C)CC1
CC(C)(C)c1ccc(CNC(=O)c2ccc(-c3nc4ccc(C(C)(C)C)cc4[nH]3)cc2)cc1
COc1ccccc1C1CCN(C2CCC(NC(=O)/C=C/c3cccc(C(F)(F)F)c3)CC2)CC1 (centres undefined)
COC(=O)c1ccc(-c2ccc(C(=O)NCC3CCN(c4nc(N)c5cc(OC)c(OC)cc5n4)CC3)cc2)cc1
COc1nc2c(CCN3CC[C@H](NCc4ccc5c(c4)NC(=O)CO5)[C@H](O)C3)c(Cl)cnc2cc1F
CCCCCC1c2[nH]c3ccccc3c2CCN1C(=O)OCc1ccccc1 (centres undefined)
CCC[C@@H]([C@@H](CC1CCCCC1)C(=O)N[C@H](C(=O)Nc1nccs1)C(C)(C)SCCNC(=O)OCc1ccccn1)N(O)C=O
N=c1c(C(=O)NCc2ccccc2)cc2c(=O)n3ccccc3nc2n1CCc1ccccc1
CN(CCCCCN1CCC(NC(=O)Nc2ccc(Oc3ccccc3)cc2)C1)C(=O)/C=C/c1ccc(Cl)c(Cl)c1 (centres undefined)
Cc1noc(C)c1-c1cccc(CNCc2ccc(-c3ccc(-c4nc5c(C)cccc5[nH]4)cc3)cc2)c1
CCN(CC)CCN(Cc1ccc(-c2ccc(C(F)(F)F)cc2)cc1)C(=O)Cn1cc(CCCc2cccc(F)c2F)c(=O)c2ccccc21
COC(=O)c1c(NC(=O)c2cccc(C(F)(F)F)c2)sc2c1CCN(Cc1ccccc1)C2
O=C(Nc1cccc(-c2ccc(-c3nc4ccc(C(F)(F)F)cc4[nH]3)s2)c1)c1ccncc1
CN(C)CCCOc1ccc(CCNCc2cccc(Oc3ccc(Cl)cc3)c2)cc1
COc1cc2ccccc2cc1CNCCCCCCNCc1cc2ccccc2cc1OC
COc1ccc(C(=O)CCC(=O)N(Cc2ccc(-c3ccc(CNCCc4ccc(S(C)(=O)=O)cc4)cn3)cc2)Cc2ccc3c(c2)OCO3)cc1F
CCN1CCCC1CN(Cc1ccc(-c2ccc(C(F)(F)F)cc2)cc1)C(=O)Cn1c(CCc2cccc(F)c2F)nc(=O)c2ccccc21 (centres undefined)
O=C(NCCCCCN1CCC(c2c[nH]c3ccccc23)CC1)c1ccc(Cl)c(Cl)c1
CCCCCCCn1c(=N)n(CC(O)c2ccc(Cl)c(Cl)c2)c2ccccc21 (centres undefined)
O=C(Nc1cccc(C(F)(F)F)c1)c1cccc2[nH]c(C(F)(F)F)nc12
Cc1cccc2[nH]c(-c3ccc(-c4ccc(NC(=O)c5cncn5C)cc4)s3)nc12
Nc1c(Cl)cc(C(O)CNCCCCCOCCc2ccc3ccccc3n2)cc1Cl (centres undefined)
